Shown are actives, neighbours in structure and some others; about 4.2% of the full set was active somewhere.
tim10-1 inh: growth inhibitors of tim10-1 mutant yeast, primary screen, luminescence, uHTS | S. cerevisiae tim10-1 ts strain growth, BacTiter-Glo, 24 h | inhibition, % at 20 µM | 2.2% of 330,000 active;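 active = inhibition of at least 40%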;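 also: mutant grown at 25 °C; 0% = DMSO wells with yeast and 100% = wells holding no yeast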
PfHsp90 yeast 2: growth inhibition of PfHsp90-expressing yeast, primary screen, antimalarial PfHsp90 inhibitor project, S. cerevisiae, BacTiter-Glo luminescence, single point, set 2; AID 504621, 2011; BacTiter-Glo ATP, 48 h; yeast lacking PDR1 and PDR3 efflux regulators; inhibition, % at 9.4 µM; 0.32% of 310,000 active;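 active = every replicate shows inhibition above about 80%, whatever the replicate mean, limit read from the data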;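 also: 0% = DMSO neutral controls and 100% = 20 µM radicicol positive controls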
NLRP3 yeast inh: NALP3 inflammasome inhibitors in reconstituted yeast, primary screen, luminescence, uHTS. Yeast reconstituted NLRP3/ASC/caspase-1, beta-gal luminescence, 24 h. inhibition, % at 10 µM. 0.39% of 330,000 active;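 active = inhibition of 50% or more; inactive = inhibition below 50%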;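 also: plate controls were induced DMSO wells for no effect and uninduced yeast grown without galactose for full effect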
TIM10 inh: growth inhibitors of isogenic TIM10 control yeast, primary screen, counter-screen for tim10-1 yeast inhibitor project, luminescence, uHTS. 1.4% of 330,000 active. S. cerevisiae TIM10 strain growth, BacTiter-Glo luminescence, 24 h. inhibition, % at 10 µM;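 active = inhibition of 40% or more at the single tested concentration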;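 also: wild-type TIM10 isogenic control strain grown at permissive 25 °C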
NALP1 inh: NALP1 inflammasome inhibitors in reconstituted yeast, colorimetric, S. cerevisiae, triplicate retest | S. cerevisiae NALP1/ASC/caspase-1 growth, X-gal OD620, 72 h | inhibition, % at 10 µM | 0.61% of 280,000 active; in the data active = inhibition mostly above about 24%, no sharp cut-off; inactive = mostly below about 32%
tim23-1 inh: growth inhibitors of tim23-1 mutant yeast, primary screen, luminescence, uHTS. inhibition, % at 20 µM. S. cerevisiae tim23-1 growth, BacTiter-Glo luminescence, 24 h. 1.3% of 330,000 active;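 active = growth inhibition of the mutant yeast at or above 50%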;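 also: temperature-sensitive mutant grown at 25 °C; plate controls were DMSO-treated mutant yeast for no effect and medium wells lacking yeast for full effect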
tim10-1 conf: growth inhibitors of tim10-1 mutant yeast, confirmation, single concentration, luminescence, S. cerevisiae; shares compounds with tim10-1 inh; inhibition, % at 20 µM; 56% of 7,400 active; AID 463213, 2010; S. cerevisiae tim10-1 ts strain growth, BacTiter-Glo, 24 h;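 active = inhibition of yeast growth at or above a set limit in either of two repeat tests at 20 µM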;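 also: tim10-1 mutant grown at permissive 25 °C to find synthetic lethal compounds; 0% = DMSO yeast wells and 100% = medium wells without yeast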
TIM10 conf: growth inhibitors of wild-type TIM10 yeast, confirmation, counter-screen for tim10-1 synthetic lethality project, single concentration, luminescence, S. cerevisiae. shares compounds with TIM10 inh. S. cerevisiae tim10 strain growth, BacTiter-Glo luminescence, 24 h. inhibition, % at 10 µM. 63% of 4,600 active;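 active = inhibition of yeast growth at or above a set limit in either of two replicates at 10 µM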;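 also: this counterscreen used the strain with wild-type TIM10; 0% = yeast with DMSO and 100% = medium wells lacking yeast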
tim23-1 confirm: tim23-1 mutant yeast growth inhibitors, confirmation, luminescence, single concentration. S. cerevisiae tim23-1 growth, BacTiter-Glo luminescence, 24 h. AID 463218, 2010. 83% of 4,400 active. shares compounds with tim23-1 inh. inhibition, % at 20 µM;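 active = inhibition above about 39% in either of two replicate wells at 20 µM, limit read from the data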;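 also: temperature-sensitive tim23-1 mutant grown at 25 °C; 0% = DMSO wells with yeast and 100% = medium wells without yeast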
Numbers without * were called inactive; nt = no result given.

SMILES	tim10-1 inh	PfHsp90 yeast 2	NLRP3 yeast inh	TIM10 inh	NALP1 inh	tim23-1 inh	tim10-1 conf	TIM10 conf	tim23-1 confirm
O=C(Nc1ccc2c(c1)CCC2)c1ncoc1-c1ccccc1F	9	-14	36	-9	28	17	nt	nt	nt
CCNC(=S)NNC(=O)c1cc(-c2cccc(C)c2)nc2ccccc12	82*	32	2	55*	-12	73*	79*	41*	72*
CCN(CC)CC1CN(N=Cc2ccc([N+](=O)[O-])o2)C(=O)O1 (centres undefined)	nt	3	nt	nt	nt	nt	nt	nt	nt
Cc1ccc(CN2CCNC(=O)C2CC(=O)NCc2cc(C)n(C)n2)cc1 (centres undefined)	9	2	3	6	17	13	nt	nt	nt
CCOC(=O)N1CCC(n2c(SCC(=O)N3CCCC3)nc3ccccc3c2=O)CC1	25	nt	-1	11	3	7	nt	nt	nt
CCN(CC)c1ccc(/C=C/c2ccc3ccc(OC)cc3[n+]2CC)cc1	73*	32	26	31	11	68*	68*	nt	58*
CCOC(=O)CSC1=NC(=O)/C(=C/c2ccc(OC)cc2)S1	40*	-35	21	59*	32	90*	70*	-6	39*
CC(NC(=O)c1ccc([N+](=O)[O-])o1)C1CC2CCC1C2 (centres undefined)	75*	-5	15	63*	nt	62*	79*	68*	48*
COc1ccc(N2CCN(C(=O)c3ccc(CS(=O)(=O)c4ccc(OC)cc4)o3)CC2)cc1	16	31	-2	8	-16	5	nt	nt	nt
O=C(CCSc1ccc(Cl)cc1)NC1CCCCC1	8	28	21	12	10	13	nt	nt	nt
CN(c1ccc(O)cc1)c1nc(-c2cccs2)cs1	49*	-2	27	64*	2	72*	44*	57*	52*
Cc1cc(N)n2nc(C)c(-c3ccccc3)c2n1	nt	16	nt	nt	19	nt	nt	nt	nt
CC(C)n1ncc2c(C(=O)NCC(=O)Nc3ccccc3Br)cc(C3CC3)nc21	42*	0	21	8	nt	53*	26	nt	44*
O=C(NCc1cccnc1)C1CCN(S(=O)(=O)c2cc(Cl)ccc2Cl)CC1	-34	6	15	-11	29	0	nt	nt	nt
O=C(Nc1cc(Cl)ccc1-n1cncn1)c1ccc([N+](=O)[O-])o1	72*	nt	10	48*	nt	66*	58*	56*	50*
S=C(N/N=C/c1ccc2c(c1)OCO2)NC1CC2CCC1C2 (centres undefined)	9	7	2	27	-2	22	nt	nt	nt
Cc1[nH]c2ccccc2c1N=Nc1ccc(F)cc1	63*	14	14	30	8	70*	30	nt	-88
OCCOCCNc1ncnc2c1c(-c1ccccc1)cn2-c1ccccc1	47*	1	18	26	-1	50*	4	nt	46*
COc1ccccc1C/C(N)=N/OC(=O)COc1cccc(C)c1C	63*	-12	-2	53*	6	70*	68*	46*	62*
O=C1OC(c2ccc(F)cc2)=N/C1=C\C=C/c1ccccc1	50*	0	7	37	-33	76*	40*	nt	-35
Cc1ccc(C(=O)OCC(=O)N(C)c2ccccc2)cc1C	41*	4	17	33	12	53*	38*	nt	36
COc1ccc(C(=O)/C=C2/C(=O)Nc3ccccc32)cc1	84*	11	38	91*	14	88*	88*	80*	85*
Cc1ccc(N=C(NOC(=O)c2ccccc2)c2nonc2N)c(C)c1	46*	15	12	49*	6	57*	49*	40*	41*
COCCCNc1nc(-c2ccc(Cl)cc2)nc2ccccc12	46*	2	26	27	36*	59*	34*	nt	54*
C=CCNC(=O)/C(C#N)=C/c1c(C)nn(-c2ccc(Cl)cc2)c1Cl	63*	66	16	58*	17	56*	59*	63*	66*
SMILES	tim10-1 inh	PfHsp90 yeast 2	NLRP3 yeast inh	TIM10 inh	NALP1 inh	tim23-1 inh	tim10-1 conf	TIM10 conf	tim23-1 confirm
O=C(N(c1ccccc1)c1ccccc1)N(c1ccccc1)c1ccccc1	46*	nt	-2	39	16	52*	22	nt	41*
[S-]c1nnc(-c2ccc(Br)cc2)n1-c1ccccc1.[Zn+2]	3	1	16	3	-6	14	nt	nt	nt
CN(C)c1cccc(C(=O)OCC(=O)N(C)c2ccccc2)c1	48*	-75	13	30	19	52*	48*	nt	50*
Cc1ccc(Cl)c(OCC(=O)Nc2ccc(S(=O)(=O)NC3=NCCCCC3)cc2)c1	-7	-11	18	-3	nt	-3	nt	nt	nt
O=C(O)c1ccccc1Nc1cc(Cl)c2nonc2c1[N+](=O)[O-]	2	-8	26	-9	-6	12	nt	nt	nt
CC1(C)CC(=O)C=C(NC2=CC3OC(c4ccccc4)OCC3OC2=O)C1 (centres undefined)	68*	28	5	59*	27	59*	58*	-1	56*
COc1ccccc1C/C(N)=N/OC(=O)/C=C/c1ccccc1	53*	-13	3	83*	-14	75*	33*	83*	76*
CCCCCC(=O)NC(=S)Nc1cccc(-c2nc3ncccc3o2)c1	-15	nt	26	9	11	-10	nt	nt	nt
Cc1sc2ncn(CC(=O)NCCCC(=O)Nc3ccc(C(C)C)cc3)c(=O)c2c1C	-1	5	17	-30	9	-1	nt	nt	nt
COc1ccc(O)c(-c2cc(-c3cccs3)[nH]n2)c1	43*	-10	32	37	20	64*	16	nt	69*

Source: PubChem
